# Compound activity from PubChem.
# PAFAH2 FP inh: PAFAH2 (human) inhibition | actives 0.99% (n = 340,000) | inhibition, % at 3.39 µM | recombinant PAFAH2, FP-rhodamine activity probe, fluorescence polarization;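 active = inhibition above the mean over all tested compounds plus 3 SD, cut at about 30% in these data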;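 note: inhibitors block probe labeling of enzyme so polarization drops; 0% = enzyme with DMSO and 100% = wells lacking PAFAH2 protein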
# PP5 inh: blocks human protein phosphatase 5 activity; inhibition, % at 6.7 µM; purified PP5c, OMFP substrate fluorescence; AID 1987; actives 0.18% (n = 320,000); P53041;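 active = inhibition above the campaign's mean inhibition across all tested compounds plus 3 SD, cut at about 9.5% in these data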;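 note: 0% = DMSO only and 100% = 100 µM cantharidin control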
# PAFAH1B3 inh: blocks human PAF acetylhydrolase 1B catalytic subunit 3 | recombinant PAFAH1B3, FP-rhodamine probe, fluorescence polarization | inhibition, % at 3.39 µM | actives 0.28% (n = 340,000);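 active = inhibition above the screen-wide average of all tested compounds plus 3 SD, cut at about 25% in these data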;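 note: 0% = enzyme with DMSO only and 100% = wells lacking PAFAH1B3 protein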
# Target sequence (Q15102 whole entry, looked up): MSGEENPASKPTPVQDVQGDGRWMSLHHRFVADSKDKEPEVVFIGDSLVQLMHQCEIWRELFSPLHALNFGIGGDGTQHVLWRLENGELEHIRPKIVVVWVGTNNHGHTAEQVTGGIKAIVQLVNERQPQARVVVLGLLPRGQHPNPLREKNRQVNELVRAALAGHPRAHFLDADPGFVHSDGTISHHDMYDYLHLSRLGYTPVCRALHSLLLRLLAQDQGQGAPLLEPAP
# PAFAH1B2 FP inh: blocks human PAF acetylhydrolase 1b catalytic subunit 2; P68402; recombinant PAFAH1B2, FP-rhodamine activity probe, fluorescence polarization; inhibition, % at 3.39 µM; actives 1.2% (n = 340,000);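 active = inhibition above the mean of all tested compounds plus 3 SD, cut at about 24% in these data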;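 note: 0% = enzyme with DMSO and 100% = wells lacking PAFAH1B2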
# Target sequence (P68402 whole entry, looked up): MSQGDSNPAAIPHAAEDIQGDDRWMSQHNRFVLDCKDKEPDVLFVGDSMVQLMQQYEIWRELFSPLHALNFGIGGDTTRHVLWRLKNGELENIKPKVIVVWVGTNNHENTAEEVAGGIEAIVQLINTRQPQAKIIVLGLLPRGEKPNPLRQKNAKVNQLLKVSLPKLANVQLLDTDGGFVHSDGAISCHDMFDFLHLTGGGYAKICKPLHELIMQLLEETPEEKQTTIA
# CTSL1 counter: counter-screen for PFM18AAP inhibitors: inhibitors of F. hepatica cathepsin L1. recombinant F. hepatica cathepsin L1, Z-Leu-Arg-MCA fluorescence. inhibition, % at 5.96 µM. actives 0.49% (n = 300,000). AID 1906;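 active = inhibition above the mean of all tested compounds plus 3 SD, set per screening campaign, cut at about 17% in these data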;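 note: 0% = plate median of test compound wells and 100% = 1 µM Z-Phe-Ala-diazomethylketone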
# pPAFAH FP inh: pPAFAH (human) enzyme inhibition | recombinant pPAFAH, FP-rhodamine probe fluorescence polarization | actives 1.5% (n = 330,000) | AID 463082 | inhibition, % at 3.39 µM;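 active = inhibition above the mean inhibition across the screen plus 3 SD, cut at about 25% in these data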;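 note: inhibitors block binding of the rhodamine activity-based probe so polarization drops; 0% = enzyme with DMSO and 100% = wells lacking pPAFAH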
# pPAFAH confirm: pPAFAH (human) inhibition, confirmed; shares compounds with pPAFAH FP inh; inhibition, % at 3.39 µM; recombinant pPAFAH, FP-Rh probe fluorescence polarization; actives 72% (n = 2,300); AID 463230;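 active = mean inhibition of the triplicate above the hit cutoff set for the earlier primary screen, cut at about 25% in these data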;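 note: 0% = enzyme with DMSO and 100% = wells lacking pPAFAH enzyme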
# The depositor's hits bear a star; . = not tested or not shown. Rows were chosen to be rich in hits. Some 3% of all compounds tested hit in one or more screens of this group.
SMILES,PAFAH2 FP inh,PP5 inh,PAFAH1B3 inh,PAFAH1B2 FP inh,CTSL1 counter,pPAFAH FP inh,pPAFAH confirm
COC(=O)c1ccc(=O)c2nc3/c(=C/O)c(O)cc(=O)c3[nH]c12,81.2*,2.2,65.6*,60.3*,3.8,91.5*,91.3*
N#C/C(=C\c1ccc([N+](=O)[O-])o1)C(=O)Nc1ccc(F)cc1,9.0,1.1,6.8,1.0,1.9,43.6*,23.8
COCCn1c(C)cc(C(=O)COC(=O)/C=C/c2ccc(OC)cc2OC)c1C,29.0,.,2.3,3.1,.,2.1,.
Cn1c2ccccc2c(=O)c2ccc(NCCc3cccs3)cc21,20.8,.,9.5,12.5,.,38.4*,15.8
Cc1cc(C)nc(/N=C(\NC(=O)C(C)(C)C)Nc2ccccc2)n1,-1.5,1.1,8.2,2.1,2.9,-0.1,.
Oc1c(Br)cc(/C=N/NC(=S)NCc2ccco2)cc1Br,22.3,-1.3,-1.6,15.0,-0.1,41.4*,57.1*
COc1cc2[nH]c3c(N4CCN(c5ccc(Cl)cc5)CC4)ncnc3c2cc1OC,1.2,3.8,38.5*,12.4,0.6,61.8*,53.8*
CN(CC(=O)Nc1ccc(Cl)cc1)C(=O)c1ccc(-n2cncn2)c([N+](=O)[O-])c1,2.7,1.3,-6.6,4.1,4.8,71.2*,0.1
CCOC(=O)C1=C(C)NC(SCc2cc(=O)[nH][nH]2)=C(C#N)C1c1cccs1 (configuration not stated),-1.9,-1.3,0.5,4.5,0.8,46.7*,12.9
O=C(Cc1ccc(Cl)cc1)NCCc1ccc(F)cc1,.,-0.1,.,.,-1.4,-5.7,.
CCOC(=O)C1=C(CCl)NC(=O)NC1c1ccc2c(c1)OCO2 (configuration not stated),-7.5,1.8,3.5,-3.7,0.0,6.4,.
O=C(COC(=O)c1ccc(O)cc1)Nc1ccc(N2CCCCC2)cc1,59.5*,0.4,4.1,4.5,-3.8,48.2*,33.7*
Cc1ccc(N=Nc2c(O)[nH]c(=O)[nH]c2=O)cc1S(=O)(=O)Nc1ccc(Br)cc1,18.4,.,13.3,-0.3,.,76.2*,24.5
CCOCCCNC(=O)c1ccc(N2CCCC2)c(NS(=O)(=O)c2ccc(C)cc2)c1,2.6,0.1,3.5,3.8,-0.6,52.0*,3.3
CCCc1ccc2oc(C(=O)N3CCC(O)CC3)c(C)c2c1,-2.6,2.8,3.1,-1.6,-2.0,39.5*,23.3
CCOC(=O)C1=CN(Cc2ccco2)S(=O)(=O)NC1c1ccc(C(F)(F)F)cc1 (configuration not stated),-1.8,.,10.4,6.7,.,15.5,.
COc1ccc(C(=O)C(C)OC(=O)CCN2C(=O)C3CC=CCC3C2=O)cc1 (configuration not stated),8.2,-3.1,1.2,0.7,.,-5.8,.
COc1ccccc1C(CNC(=O)CN1C(=O)NC(C)(c2ccc3ccccc3c2)C1=O)N1CCCC1 (configuration not stated),4.6,.,4.9,2.9,.,.,.
COc1ccccc1CNC(=O)C(CC(C)C)NC(=O)C1CCC(C)CC1 (configuration not stated),-5.0,2.2,-1.4,1.4,2.1,3.4,.
CCc1ccc(OCC(=O)N(Cc2cccs2)C2CCS(=O)(=O)C2)cc1 (configuration not stated),1.9,5.2,-2.6,7.3,2.3,5.8,.
COC(=O)c1cc(S(=O)(=O)NCc2ccc3c(c2)OCO3)cn1C,2.4,-0.1,8.5,10.2,-2.7,3.6,.
CC1CCCC(NC(=O)CCC(=O)N2CCOc3ccccc32)C1C (configuration not stated),5.6,0.3,-2.2,-4.5,2.1,-1.1,.
Nc1cccc2c(=O)c3ccccc3[nH]c12,-1.0,1.8,13.2,1.7,-4.6,40.6*,9.8
COc1cccc(N2C(=O)CC(Nc3ccc(N4CCOCC4)cc3)C2=O)c1 (configuration not stated),32.7*,-1.9,4.8,5.9,-0.5,39.2*,-0.1
O=C1S/C(=C\c2ccc(O)c([N+](=O)[O-])c2)C(=O)N1Cc1cccc([N+](=O)[O-])c1,.,2.9,.,.,5.9,21.1,.
SMILES,PAFAH2 FP inh,PP5 inh,PAFAH1B3 inh,PAFAH1B2 FP inh,CTSL1 counter,pPAFAH FP inh,pPAFAH confirm
Cc1ccc(CNC(=O)CSc2nc(C)cs2)cc1,8.0,-0.1,3.4,7.3,1.5,8.2,.
CCc1ccc(Nc2ccc3nonc3c2[N+](=O)[O-])cc1,-3.1,-1.1,-1.6,-1.4,1.4,-2.0,.
CN1C=CC=C/C1=C1\SC(=S)N(c2ccccc2)C1=O,-6.8,2.7,-6.5,1.6,2.2,-0.2,.
NC(=S)N/N=C/c1c(O)ccc2ccccc12,26.7,-0.4,22.9,5.6,5.7,7.4,.
CCOC(=O)c1sc(N/N=C/c2cc(Br)c(O)c(OC)c2)nc1C,11.8,4.2,12.8,0.3,3.7,35.4*,26.1*
O=C(CCCN1C(=O)/C(=C/c2ccccc2Cl)SC1=S)NNC(=O)c1ccc(Cl)cc1,-6.3,-0.5,-1.5,0.0,-4.0,-4.1,.
Cc1nc(-c2ccccc2)sc1C(=O)Nc1ccc(S(N)(=O)=O)cc1,3.7,4.2,1.1,3.9,8.4,45.6*,-7.0
COc1ccc(O)c(/C=C(\C#N)C(=O)Nc2cccnc2)c1,-0.5,-0.5,10.3,1.9,-1.6,4.8,.
CN(c1ccccc1)c1ccc(/C=C(\CCC(=O)O)c2nc3ccccc3s2)cc1[N+](=O)[O-],32.2*,6.6,-3.4,89.0*,6.0,53.9*,57.6*
C[C@H](CO)N1C[C@H](C)[C@@H](CN(C)S(C)(=O)=O)Oc2ccc(NC(=O)Nc3ccc(C(F)(F)F)cc3)cc2C1=O,-14.2,.,0.9,0.8,.,44.1*,45.0*
CN(C(=O)CC1C(=O)NCCN1Cc1ccc(F)c(F)c1)C1CCOCC1 (configuration not stated),2.8,2.3,-1.2,2.0,-2.9,58.6*,2.2
CCN(CC)C(=O)CSc1nnc(-c2ccccc2)o1,9.7,1.9,5.4,0.1,-9.5,-0.9,.
COc1ccc(-n2cc(-c3ccccc3)c3c(NCCCN4CCOCC4)ncnc32)cc1,-7.9,-0.2,-2.7,3.8,2.8,34.9*,17.8
